Hits are enriched below; roughly 11% of the tested compounds scored in any of these assays.
IMPase cell inh: qHTS Assay for Identifying the Cell-Membrane Permeable IMPase Inhibitors | AID 901, 2007 | 120,000 tested, under 10 active | CHO-M1 cells, IP1 accumulation, HTRF TR-FRET ratio | inhibition (IP1 accumulation), % at 46.1 µM | Inositol monophosphatase 1 (Rattus norvegicus), P97697; active means well fitted curve in the direction sought with a large enough effect in the signal ratio, not every such curve was filed as active; inconclusive means small, poorly fitted or top-dose-only effect, or a change in a side signal; inactive means no such curve, though single readings can be large or run the other way; the % refers to the signal ratio;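 further: cells stimulated with carbachol in lithium chloride buffer; plate controls were DMSO basal wells for no effect and reference inhibitor wells for full effect; higher means more IMPase inhibition seen as more IP1 and lower FRET ratio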
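Seeded CHO-M1 cells were dosed with compound at up to 46 uM, stimulated with carbachol for 30 min, then lysed in IP-One detection reagents. Higher IP1 lowers the TR-FRET signal.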
NPSR antag: qHTS Assay for Antagonists of the Neuropeptide S Receptor: cAMP Signal Transduction. Potency, µM (titrated, usually from 38.3 µM), for inactives: at the highest dose activity change, negative = inhibition, usual class: inhibitors. CHO-NPSR cells, cAMP TR-FRET, antagonist mode. 220,000 compounds, 1% hits. Q6W5P4; further: potency means the concentration at half of the fitted maximal effect; nearly all actives have a fitted effect of over 50% in size
Target sequence (Q6W5P4 whole entry, looked up): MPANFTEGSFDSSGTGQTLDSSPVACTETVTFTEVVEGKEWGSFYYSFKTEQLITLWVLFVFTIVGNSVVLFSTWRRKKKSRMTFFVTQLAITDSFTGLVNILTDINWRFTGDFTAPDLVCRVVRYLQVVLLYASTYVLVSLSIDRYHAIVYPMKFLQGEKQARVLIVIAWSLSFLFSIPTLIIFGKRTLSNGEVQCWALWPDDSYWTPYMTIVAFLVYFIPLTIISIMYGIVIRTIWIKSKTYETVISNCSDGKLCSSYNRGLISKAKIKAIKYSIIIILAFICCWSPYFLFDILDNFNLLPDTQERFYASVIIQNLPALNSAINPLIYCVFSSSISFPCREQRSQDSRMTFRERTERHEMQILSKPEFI
ALDH1A1 inh: qHTS Assay for Inhibitors of Aldehyde Dehydrogenase 1 (ALDH1A1); Aldehyde dehydrogenase 1A1 (Homo sapiens), P00352; Purified ALDH1A1, NADH fluorescence, propionaldehyde substrate; Potency, µM (doses to about 75.3 µM), without a hit: at the highest dose activity, negative = inhibition, most hits filed as inhibitors; 220,000 compounds, 7.3% hits; active means well fitted inhibition curve with a large enough effect, not every such curve was filed as active; inconclusive means small, poorly fitted or top-dose-only effect, or another doubt; inactive means no such curve, though single readings can be large or run the other way;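 further: potency means the concentration at half of the fitted maximal effect; plate controls were no enzyme wells and a reference inhibitor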
HPGD block: qHTS Assay for Inhibitors of HPGD (15-Hydroxyprostaglandin Dehydrogenase); purified HPGD, NADH fluorescence kinetic, PGE2 substrate; Potency, µM, for the others: at the highest dose activity change, negative = inhibition, actives largely listed as inhibitors; 15-hydroxyprostaglandin dehydrogenase [NAD(+)] (Homo sapiens), P15428; 150,000 compounds, 4.3% hits; active means well fitted inhibition curve with a large enough effect, not every such curve was filed as active; inconclusive means small, poorly fitted or top-dose-only effect, or another doubt; inactive means no such curve, though single readings can be large or run the other way; further: potency means the concentration at half of the fitted maximal effect
Target sequence (P15428 whole entry, looked up): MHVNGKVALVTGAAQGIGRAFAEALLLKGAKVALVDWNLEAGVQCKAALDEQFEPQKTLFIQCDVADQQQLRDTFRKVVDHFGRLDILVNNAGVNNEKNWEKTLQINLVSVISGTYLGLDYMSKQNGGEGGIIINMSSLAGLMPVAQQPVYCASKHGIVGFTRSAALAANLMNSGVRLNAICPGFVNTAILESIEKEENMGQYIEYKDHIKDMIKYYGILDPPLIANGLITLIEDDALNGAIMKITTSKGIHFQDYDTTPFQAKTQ
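20 nM HPGD preincubated 15 min at room temperature with compound in 50 mM Tris-HCl pH 8, 0.01% Tween 20. Started with 1 mM NAD+ and 30 uM prostaglandin E2; NADH fluorescence (360/450 nm) read 5 times over 30-s intervals, last minus first.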
IMPase Li inh: qHTS Assay for Identifying the Cell-Membrane Permeable IMPase Inhibitors: Potentiation with Lithium; AID 1457, 2008; Potency, µM (series often up to 59.4 µM), without a hit: at the highest dose activity, negative = IMPase inhibition, most hits filed as inhibitors; CHO-M1 cells, IP1 TR-FRET (IP-One), carbachol + lithium; 210,000 compounds, 0.35% hits;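 further: IP1 builds up when IMPase is blocked and the TR-FRET signal falls; potency means the concentration at half of the fitted maximal effect; plate controls were basal vehicle for no effect and high inhibitor control for full effect; nearly all actives have a fitted effect of over 50% in size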
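CHO cells stably expressing M1 receptor (2000/well) were cultured 16–30 h, then exposed to compounds with a small lithium addition for 30 min at 37C. IP1 was measured by TR-FRET competition; AC50 from Hill fits.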
PNC inhibitor: High Content Assay for Compounds that inhibit the Assembly of the Perinucleolar Compartment; 140,000 compounds, 3.1% hits; activity change (PNC), negative = inhibition, % at 10 µM; PC3M PTB-GFP, PNC prevalence imaging, 16 h; stronger effect = lower value;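 active means readout at or below -70, meaning at least 70% loss of cells showing the perinucleolar compartment, a nuclear body marking cancer cells; inconclusive means readout between -30 and a set limit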;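 further: plate controls were DMSO wells for no effect and camptothecin positive control wells for full effect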
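PC3M cells stably expressing PTB-GFP, 750–1000 cells/well, treated 16 h at 37 °C with compound (23 nl of library stock), in duplicate. After paraformaldehyde fixation and Hoechst stain, imaged at 20x; PNC prevalence scored by image analysis.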
The depositor's hits bear a star; ? = inconclusive; . = no result given; ! = not confirmed by another sample; [ ] = remark or other dose. Unless noted, the call rests on the fitted dose curve; in most records, active means well fitted curve in the direction sought with a large enough effect; inconclusive means small, poorly fitted or top-dose-only effect, or another doubt; inactive means no such curve, though single readings can be large; an effect the other way counts as inactive or inconclusive. Unless noted, on the % scale 0 is the no-effect control and ±100 the full control effect.

SMILES	IMPase cell inh	NPSR antag	ALDH1A1 inh	HPGD block	IMPase Li inh	PNC inhibitor
COC(=O)CSc1nc2nc(C)cc(C)n2n1	-4.5	-13.9%[46.1 µM]	-11.3%	-16.2%	27.4%[38.3 µM]	-84.7*
CCCC(=O)Nc1ccc(C(=O)NNC(=O)c2ccccc2Br)cc1	-0.2	-5.3%[46.1 µM]	?	28.2µM*	-23.9%[38.3 µM]	-1.5
Cc1ccc(-c2nnc(NCc3ccccc3)c3ccccc23)cc1	0.3	?	6.4%	3.16µM*	26.2%	?
COc1ccc(C(=O)N/N=C/c2cc3ccccc3[nH]c2=S)cc1	0.0	?	1.41µM*	1.26µM*	25.1%[38.3 µM]	-27.1
CN1C=CC=C/C1=C1\SC(=S)N(c2ccccc2)C1=O	11.0	-11.1%[46.1 µM]	11.2µM*	-12.2%	16.1%[38.3 µM]	19.5
N#CNC(=Nc1cccc(F)c1)SCc1ccccc1	.	14.9%	-1.0%	-0.7%	7.1%	-102.6*
O=C(NC1CCCCCC1)C(=S)NCCc1ccccc1	.	-45.9%	11.2µM*	.	4.3%	.
O=C(NC(=S)Nc1cc(C(F)(F)F)ccc1Cl)c1ccccc1	-4.0	-26.1%[46.1 µM]	25.1µM*	-11.4%	-0.9%[38.3 µM]	44.9
O=C(c1c[nH]c2ccccc12)C(F)(F)F	.	12.9%	.	.	.	.
COC(=O)C(N)Cc1ccc(OC)c([N+](=O)[O-])c1 (configuration not stated)	.	-16.6%	?	.	.	.
CC(C)C(=O)NC(=O)C1CCCN1C(=O)/C=C/c1ccccc1 (configuration not stated)	.	.	-1.2%[13.5 µM]	.	.	.
CC(C)(C)C1CCc2onc(C(=O)NC3CCCC3)c2C1 (configuration not stated)	8.5	-29.2%[46.1 µM]	-6.7%	-6.3%	7.0%[38.3 µM]	-14.8
COc1cc(/C=C/C(=O)c2ccc(NS(=O)(=O)c3ccc(C)cc3)cc2)ccc1OC(F)F	.	?	-1.5%	15.8µM*	-7.1%	-28.2
O=C(CCNc1cccc(F)c1)c1cccc([N+](=O)[O-])c1	.	-24.4%	0.631µM*	.	5.0%	.
CCOC(=O)c1c(C)oc2ccc(OCC(N)=O)cc12	2.9	-6.5%[46.1 µM]	21.7%	-5.9%	-2.9%	?
COc1cc(CNc2ccc(N3CCCC3)cc2)ccc1OCc1ccccc1F	.	-53.5%	2.9%	-25.6%	-4.6%	24.3
O=C(N/N=C/c1ccc(N2CCCC2)c([N+](=O)[O-])c1)c1cccnc1	.	-23.1%	0.282µM*	.	3.6%	.
O=Cc1cnc(N2CCCCC2)s1	.	7.3%	3.55µM*	.	4.8%	.
O=C(NCc1cccs1)c1ccc(N2CCCCC2)nc1	-5.9	-19.6%[46.1 µM]	12.6µM*	15.8µM*	-6.2%[38.3 µM]	-11.8
COc1ccccc1NCCC(=O)OCC(=O)NC1CCCCCC1	-2.8	11.1%	-6.2%	-6.6%	-2.4%	?
O=C(NCCCN1CCOCC1)c1cc2ccccc2o1	0.0	1.8%[46.1 µM]	3.7%	-1.2%	21.8%[38.3 µM]	29.1
CCn1c(CNc2ccc(Cl)cc2)nnc1SCC(=O)OC1CCCCC1	15.3	-12.6%[46.1 µM]	?	-18.5%	3.9%	-6.4
CN1CCN(c2ccccc2NC(=O)c2cc3ccccc3o2)CC1	5.1	?	7.0%	-9.1%	9.1%[38.3 µM]	64.1
C/C=C/COC(=O)c1[nH]c2c(c1C)C(=O)CC(c1ccc(N(C)C)cc1)C2 (configuration not stated)	18.0	-28.3%[46.1 µM]	5.01µM*	-18.4%	40.8%[38.3 µM]	?
Cc1cc(C)c(C)c(S(=O)(=O)NCc2ccc(C(=O)N3CCCCC3)cc2)c1C	2.3	-21.3%	?	2µM*	11.0%	57.5
SMILES	IMPase cell inh	NPSR antag	ALDH1A1 inh	HPGD block	IMPase Li inh	PNC inhibitor
CCN1CN(Cc2ccco2)CNC1=S	.	17.6%	-6.6%	-7.2%	-7.5%	-81.9*
N/C(=N\OC(=O)c1cccc2ccccc12)c1cccnc1	.	5.4%	?	.	14.9%	.
COc1cc(C)ccc1OCCCOc1c(Cl)cccc1Cl	.	-8.2%	-9.9%	11.2µM*	20.8%	9.6
COc1ccc(OC)c(NC(=O)CSc2nnc3ccc(-c4ccncc4)nn23)c1	.	10.8%	-0.7%	.	18.5%	.
CCC(=O)NNc1nc2c(F)cc(F)cc2s1	.	10.7%	8.2%	.	-0.3%	.
COC(=O)c1cc(NC(=O)c2ccccc2)c(=O)oc1C	.	2.8%	?	.	0.7%	.
CN(C)S(=O)(=O)c1cccc(C(=O)NCc2ccco2)c1	-1.0	-9.1%[46.1 µM]	?	-0.8%	4.5%[38.3 µM]	-20.2
CN1C(=O)/C(=C/c2ccccc2OCc2cccc(F)c2)NC1=S	13.4	-29.7%[46.1 µM]	-11.8%	4.47µM*	10.9%	28.0
N#CC(C#N)=NNc1ccc(S(=O)(=O)N2CCCCC2)cc1	.	-39.6%	?	31.6µM*	14.5%	?
CC(C)CC(=O)NC(=S)Nc1ccccc1C(=O)Nc1ccccc1	?	-12.6%[46.1 µM]	10µM*	-15.1%	24.9%[38.3 µM]	7.1
c1ccc(-c2cc3c(ccc4nonc43)nn2)cc1	2.9	12.1%[46.1 µM]	?	-14.9%	-6.8%[38.3 µM]	-19.5
C/C(=N\OCC(=O)Nn1c(=O)[nH]c2ccccc2c1=O)c1cccs1	.	8.2%	-14.0%	.	-1.1%	.
Cc1nn(Cc2ccccc2Cl)c2sc(C(=O)NCc3ccc4c(c3)OCO4)cc12	9.5	?	?	?	12.4%[38.3 µM]	-16.3
Clc1ccccc1Cn1nnc(-c2ccccc2)n1	.	-13.3%	-3.5%	.	-2.8%	.
CC(C)(CCC(C)(C)c1ccccc1)c1ccccc1	.	.	11.3%[13.5 µM]	-2.3%	12.9%	.
CCOC(=O)c1sc(=S)n(-c2ccc(C)cc2)c1N	.	-18.5%	14.1µM*	.	-1.4%	.
Cc1ccccc1NC(=O)C(=O)N/N=C/c1cccc(Br)c1	.	-5.8%	17.0%	-3.5%	-7.1%	-113.8*
CS(=O)(=O)N1CCc2cc(C(=O)N3CCCCC3)ccc21	-2.4	-0.9%[46.1 µM]	-11.8%	3.16µM*	-0.5%	-0.6

Screening results deposited in PubChem by National Center for Advancing Translational Sciences (NCATS).
